# Source: PubChem BioAssay (Tox21)
# Inconclusive results are not listed. Values without a mark were called inactive. The source made the active and inactive calls. Unless noted, the call rests on the fitted dose curve.
# Test system: not listed separately
# Experiment: cAMP Responsive Elements (CRE) small molecule agonists, cell-based qHTS assay (AID 1963590)
# Conditions: CRE-bla HEK293T, beta-lactamase FRET ratio, 3 h; series mostly up to 92.4 µM; activation: at the top concentration
# Method in brief: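 HEK 293T CRE-bla, 2,000 cells/well, 18 h preincubation 37 C/5% CO2; cpds (DMSO) pinned, 3 h; LiveBLAzer B/G FRET substrate, 2 h RT.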
# On the % scale 0 is the no-effect control and ±100 the full control effect.
Compound,activation,Potency
Nc1nc(N)c(N)c(N)n1,0.198%,–
COC(=O)C(C)N(C(=O)c1ccco1)c1c(C)cccc1C (centres undefined),-2.89%,–
CCCCCCCc1ccc(O)cc1,2.31%,–
O=c1ssc(Cl)c1Cl,-0.883%,–
CCCN(CCC)c1c([N+](=O)[O-])cc(C(F)(F)F)cc1[N+](=O)[O-],–,inactive
CNC(=O)N(C)c1nc2ccccc2s1,-3.44%,–
NC1CCC(CC2CCC(N)CC2)CC1 (centres undefined),-0.952%,–
CCCN(CC1CC1)c1c([N+](=O)[O-])cc(C(F)(F)F)cc1[N+](=O)[O-],-4.41%,–
CCCSP(=S)(OCC)Oc1ccc(Cl)cc1Cl (centres undefined),3.11%,–
NNC(N)=O,2.6%,–
O=NN1CCNCC1,-0.5%,–
Oc1ccc([C@H]2CNCc3c2ccc(O)c3O)cc1O,0.455% [at 42.5 µM],–
CCC1(CC)C(=O)N=C(O)NC1=O,-0.228%,–
CCCCN(CCCC)C(=S)S,-2.28%,–
CCOP(=S)(Oc1ccc([N+](=O)[O-])cc1)c1ccccc1 (centres undefined),1.05%,–
O=C1NCN(c2ccccc2)C12CCN(CCCOc1ccc(F)cc1)CC2,6.62% [at 42.5 µM],–

# Test system: not listed separately
# Experiment: cAMP Responsive Elements (CRE) small molecule antagonists, cell-based qHTS assay (AID 1963591; active means well fitted inhibition curve with a large enough effect in the signal ratio in the repeat runs, not every such curve was filed as active; the % refers to the signal ratio; further: potency means the concentration at half of the fitted maximal effect)
# Conditions: CRE-bla HEK293T, beta-lactamase FRET ratio; series mostly up to 92.4 µM; activity change, negative = inhibition: at the top concentration
# Method in brief: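 Beta-lactamase reporter read by FRET substrate (LiveBLAzer B/G) after 2 h at room temperature. CRE-bla HEK293T cells had received compound plus 0.25 uM (final) NKH477 for 3 h at 37 °C.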
Compound,"activity change, negative = inhibition",Potency
Nc1nc(N)c(N)c(N)n1,-13.1%,–
CCCCCCCc1ccc(O)cc1,–,68.6 µM (active)
O=c1ssc(Cl)c1Cl,-2.97%,–
Nc1ccc(Cl)cc1C(=O)c1ccccc1,-54%,–
CNC(=O)N(C)c1nc2ccccc2s1,1.56%,–
O=[N+]([O-])c1ccc(Oc2ccc(C(F)(F)F)cc2[N+](=O)[O-])cc1,-5.4%,–
CCCN(CC1CC1)c1c([N+](=O)[O-])cc(C(F)(F)F)cc1[N+](=O)[O-],0.403%,–
CCCSP(=S)(OCC)Oc1ccc(Cl)cc1Cl (centres undefined),2.19%,–
Fc1ccc(Oc2ccnc3cc(Cl)cc(Cl)c23)cc1,1.01%,–
O=NN1CCNCC1,-4.5%,–
Oc1ccc([C@H]2CNCc3c2ccc(O)c3O)cc1O,5.5% [at 42.4 µM],–
CCC1(CC)C(=O)N=C(O)NC1=O,0.535%,–
NS(=O)(=O)C(F)(F)C(F)(F)C(F)(F)C(F)(F)C(F)(F)C(F)(F)C(F)(F)C(F)(F)F,17%,–
CSC(=O)c1c(C(F)F)nc(C(F)(F)F)c(C(=O)SC)c1CC(C)C,12.4%,–
CCOP(=S)(Oc1ccc([N+](=O)[O-])cc1)c1ccccc1 (centres undefined),26.2%,–
Brc1ccc(Oc2ccc(Br)cc2Br)c(Br)c1,-5.55%,–

# Biological target: Beta-2 adrenergic receptor (Homo sapiens) (UniProt P07550)
# Sequence (P07550 whole entry, looked up): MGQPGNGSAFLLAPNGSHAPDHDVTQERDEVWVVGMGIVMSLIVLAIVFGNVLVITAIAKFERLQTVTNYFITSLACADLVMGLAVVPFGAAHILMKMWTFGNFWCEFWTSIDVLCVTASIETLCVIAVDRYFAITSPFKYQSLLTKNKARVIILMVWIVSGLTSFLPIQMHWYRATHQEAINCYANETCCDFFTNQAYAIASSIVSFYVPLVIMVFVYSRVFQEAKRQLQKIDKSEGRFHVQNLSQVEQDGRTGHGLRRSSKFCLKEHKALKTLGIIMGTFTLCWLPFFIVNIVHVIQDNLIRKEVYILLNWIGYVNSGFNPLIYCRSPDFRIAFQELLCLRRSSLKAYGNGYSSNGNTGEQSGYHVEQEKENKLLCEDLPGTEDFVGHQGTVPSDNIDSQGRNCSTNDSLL
# Experiment: Adrenergic beta2 receptor (ADRB2) small molecule antagonists, cell-based qHTS assay (AID 1963592); further: nearly all actives have a fitted effect of over 50% in size; further: potency means the concentration at half of the fitted maximal effect
# Conditions: CHO-ADRB2 cells, isoproterenol-stimulated cAMP HTRF ratio, 0.5 h; series mostly up to 92.4 µM; activity change, negative = inhibition: at the top concentration
# Method in brief: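 Cells (CHO, stable ADRB2 overexpression) incubated 18-20hr at 37C; compounds added from DMSO; agonist mix (1nM isoproterenol, 100uM IBMX, 25uM Ro-20-1724) added; 0.5hr RT; d2-cAMP and anti-cAMP-cryptate added; 1hr RT; 665/615 nm read.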
Compound,"activity change, negative = inhibition",Potency
Nc1nc(N)c(N)c(N)n1,-14%,–
CCOP(=S)(NC(C)C)Oc1ccccc1C(=O)OC(C)C (centres undefined),0.268%,–
COC(=O)C(C)N(C(=O)c1ccco1)c1c(C)cccc1C (centres undefined),-0.313%,–
CCCCCCCc1ccc(O)cc1,6.78%,–
O=c1ssc(Cl)c1Cl,4.14%,–
Nc1ccc(Cl)cc1C(=O)c1ccccc1,0.637%,–
CCCN(CCC)c1c([N+](=O)[O-])cc(C(F)(F)F)cc1[N+](=O)[O-],–,inactive
CNC(=O)N(C)c1nc2ccccc2s1,-7.23%,–
c1ccc2c(c1)cc1ccc3cccc4ccc2c1c34,3.18%,–
CC(C)(O)c1cnn2c(-c3ccc(F)c(-c4c(F)cccc4C#N)c3)cnc2n1,-15.6%,–
CC(C)(C)C(O)/C(=C\c1ccc(Cl)cc1Cl)n1cncn1 (centres undefined),-4.7%,–
NC1CCC(CC2CCC(N)CC2)CC1 (centres undefined),9.7%,–
O=[N+]([O-])c1ccc(Oc2ccc(C(F)(F)F)cc2[N+](=O)[O-])cc1,-6.24%,–
CCCN(CC1CC1)c1c([N+](=O)[O-])cc(C(F)(F)F)cc1[N+](=O)[O-],9.18%,–
CC(C)C1CCC(Cc2ccc(Cl)cc2)C1(O)Cn1cncn1 (centres undefined),–,30.3 µM (active)
COC(C)(C)CCC[C@H](C)C/C=C/C(C)=C/C(=O)OC(C)C,1.52%,–
CCCSP(=S)(OCC)Oc1ccc(Cl)cc1Cl (centres undefined),-7.17%,–

Compound,"activity change, negative = inhibition",Potency
O=C(N[C@H](c1ccccc1)[C@@H]1CN2CCC1CC2)c1c(Cl)ccc(C(F)(F)F)c1Cl,-5.86%,–
O=[N+]([O-])c1cc(C(F)(F)F)cc([N+](=O)[O-])c1Cl,-4.4%,–
c1cc(OCC2CO2)ccc1Cc1ccc(OCC2CO2)cc1 (centres undefined),-12.1%,–
Cc1cc(C2CC2)nc(Nc2ccccc2)n1,–,54.5 µM (active)
NNC(N)=O,-16.2%,–
Fc1ccc(Oc2ccnc3cc(Cl)cc(Cl)c23)cc1,-9.37%,–
O=C1C(I)=CC(=C(c2cc(I)c(O)c(I)c2)c2ccccc2C(=O)O)C=C1I,5.34% [at 42.5 µM],–
O=NN1CCNCC1,1.82%,–
CCC1(CC)C(=O)N=C(O)NC1=O,0.038%,–
CCCCN(CCCC)C(=S)S,4.51%,–
CSC(=O)c1c(C(F)F)nc(C(F)(F)F)c(C(=O)SC)c1CC(C)C,-0.0505%,–
CCOP(=S)(Oc1ccc([N+](=O)[O-])cc1)c1ccccc1 (centres undefined),1.63%,–
OC(c1ccc(Cl)cc1)(c1ccc(Cl)cc1)C(Cl)(Cl)Cl,-1.39%,–
O=C1NCN(c2ccccc2)C12CCN(CCCOc1ccc(F)cc1)CC2,–,5.96 µM (active)
Brc1ccc(Oc2ccc(Br)cc2Br)c(Br)c1,-1.15%,–
CCOC(=O)CCN(SN(C)C(=O)Oc1cccc2c1OC(C)(C)C2)C(C)C,4.44%,–

# Biological target: Beta-2 adrenergic receptor (Homo sapiens) (UniProt P07550)
# Experiment: Adrenergic beta2 receptor (ADRB2) small molecule agonists, cell-based qHTS assay (AID 1963593);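 further: CHO cells stably overexpressing human ADRB2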
# Conditions: CHO-ADRB2 cells, cAMP HTRF, 30 min; series mostly up to 92.4 µM; activation: at the top concentration
# Method in brief: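 CHO cells stably over-expressing ADRB2 were plated overnight at 37C, then dosed with compounds plus a stimulation mix containing 100uM IBMX and 25uM Ro-20-1724 for 0.5hr at room temperature. cAMP was measured by HTRF competition, 1hr.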
Compound,activation [%],Potency
CCCCCCCc1ccc(O)cc1,11.7,–
O=c1ssc(Cl)c1Cl,6.51,–
CCCN(CCC)c1c([N+](=O)[O-])cc(C(F)(F)F)cc1[N+](=O)[O-],–,inactive
CNC(=O)N(C)c1nc2ccccc2s1,-19.2,–
c1ccc2c(c1)cc1ccc3cccc4ccc2c1c34,38.2,–
CC(C)(O)c1cnn2c(-c3ccc(F)c(-c4c(F)cccc4C#N)c3)cnc2n1,5.53,–
NC1CCC(CC2CCC(N)CC2)CC1 (centres undefined),-6.07,–
O=[N+]([O-])c1ccc(Oc2ccc(C(F)(F)F)cc2[N+](=O)[O-])cc1,-0.699,–
COC(C)(C)CCC[C@H](C)C/C=C/C(C)=C/C(=O)OC(C)C,3.69,–
CCCSP(=S)(OCC)Oc1ccc(Cl)cc1Cl (centres undefined),-0.0934,–
O=C(N[C@H](c1ccccc1)[C@@H]1CN2CCC1CC2)c1c(Cl)ccc(C(F)(F)F)c1Cl,9.74,–
NNC(N)=O,3.31,–
Fc1ccc(Oc2ccnc3cc(Cl)cc(Cl)c23)cc1,-15.3,–
CCC1(CC)C(=O)N=C(O)NC1=O,3.01,–
NS(=O)(=O)C(F)(F)C(F)(F)C(F)(F)C(F)(F)C(F)(F)C(F)(F)C(F)(F)C(F)(F)F,4.29,–
CCOP(=S)(Oc1ccc([N+](=O)[O-])cc1)c1ccccc1 (centres undefined),16.7,–
CC(C)(c1ccccc1)c1ccc(O)cc1,-9.4,–
Brc1ccc(Oc2ccc(Br)cc2Br)c(Br)c1,0,–
CCOC(=O)CCN(SN(C)C(=O)Oc1cccc2c1OC(C)(C)C2)C(C)C,11.8,–
